A selection: hits, their analogues and other compounds. The true share with any hit is near 4.1%.
NSD2 inh = inhibitors of human histone methyltransferase NSD2 | NSD2 peptide methylation, AlphaScreen, 120 min | inhibition, % at 12.5 µM | 310,000 tested, 0.54% active | AID 743445; in the data active = inhibition above about 50%
Target sequence (O96028 whole entry, looked up): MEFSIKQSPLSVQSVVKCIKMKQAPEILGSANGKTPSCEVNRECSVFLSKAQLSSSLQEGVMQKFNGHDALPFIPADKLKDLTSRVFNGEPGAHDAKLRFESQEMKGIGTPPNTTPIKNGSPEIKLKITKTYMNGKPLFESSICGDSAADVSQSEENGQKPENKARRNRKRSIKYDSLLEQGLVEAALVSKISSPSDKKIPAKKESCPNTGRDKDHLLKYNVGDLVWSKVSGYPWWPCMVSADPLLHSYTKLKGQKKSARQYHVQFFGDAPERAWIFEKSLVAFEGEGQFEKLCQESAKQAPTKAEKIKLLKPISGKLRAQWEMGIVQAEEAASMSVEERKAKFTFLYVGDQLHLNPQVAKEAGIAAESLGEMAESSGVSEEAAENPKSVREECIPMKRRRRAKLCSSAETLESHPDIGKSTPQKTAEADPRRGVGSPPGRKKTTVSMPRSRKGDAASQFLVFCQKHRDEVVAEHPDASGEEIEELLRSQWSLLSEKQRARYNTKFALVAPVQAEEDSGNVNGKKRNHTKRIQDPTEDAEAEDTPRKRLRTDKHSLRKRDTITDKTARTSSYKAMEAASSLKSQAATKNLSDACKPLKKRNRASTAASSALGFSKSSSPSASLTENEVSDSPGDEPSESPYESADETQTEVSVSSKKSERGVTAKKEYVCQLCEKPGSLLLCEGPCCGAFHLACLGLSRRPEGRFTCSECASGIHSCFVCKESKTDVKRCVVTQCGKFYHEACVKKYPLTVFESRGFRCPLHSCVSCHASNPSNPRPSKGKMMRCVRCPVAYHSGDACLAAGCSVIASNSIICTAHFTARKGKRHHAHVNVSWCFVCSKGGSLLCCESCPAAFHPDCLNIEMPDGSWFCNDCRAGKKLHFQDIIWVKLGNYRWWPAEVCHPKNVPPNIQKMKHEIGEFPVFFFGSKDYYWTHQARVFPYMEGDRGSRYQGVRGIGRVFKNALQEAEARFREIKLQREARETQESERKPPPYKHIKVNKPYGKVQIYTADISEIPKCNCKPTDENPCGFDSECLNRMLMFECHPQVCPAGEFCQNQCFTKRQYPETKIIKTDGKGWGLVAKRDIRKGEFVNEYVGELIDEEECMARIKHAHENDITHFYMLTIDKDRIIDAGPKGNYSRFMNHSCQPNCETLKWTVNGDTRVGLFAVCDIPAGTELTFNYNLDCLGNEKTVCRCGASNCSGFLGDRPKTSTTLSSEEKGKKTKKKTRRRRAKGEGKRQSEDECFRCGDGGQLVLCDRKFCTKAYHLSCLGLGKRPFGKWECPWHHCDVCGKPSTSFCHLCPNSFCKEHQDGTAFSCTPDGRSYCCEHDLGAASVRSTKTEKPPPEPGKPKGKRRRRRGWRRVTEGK
Casp6 inh = blocks human caspase-6 cleavage activity. P55212. purified caspase-6, Z-VEID-R110 cleavage fluorescence. inhibition, % at 12.5 µM. 350,000 tested, 0.53% active. AID 686996;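 active = mean inhibition across replicates at least about 35%, with every replicate also reaching that limit, limit read from the data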;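 also: 0% = median of neutral control wells and 100% = no fluorescence left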
HIV Env fusion = inhibitors of HIV Env-mediated cell fusion | HeLa-JRFL Env/CEM21 cell fusion, luciferase | inhibition, % at 12.3 µM | 360,000 tested, 1.1% active | AID 651610;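 active = mean replicate inhibition score of at least 50 and every replicate individually at or above 50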;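 also: 0% = plate neutral controls and 100% = maraviroc near 300 nM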
CFTR F508del cor = correctors of CFTR F508del function in bronchial epithelial cells. 350,000 tested, 0.36% active. CFBE cells, YFP halide quenching; stimulated with forskolin plus potentiator P3; % fluorescence drop versus neutral controls. activity (quench increase), % at 7.58 µM;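 active = mean added fluorescence quench of at least 8% versus neutral control, with both replicates also reaching 8%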;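 also: cells transiently co-express mutant CFTR-F508del with the halide-sensitive YFP; corrector assay measuring rescue of mutant channel to the surface after 24 h compound exposure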
PglD DTNB = blocks C. jejuni PglD acetyltransferase activity. purified PglD enzyme, DTNB colorimetric CoA detection. inhibition, % at 12.5 µM. 360,000 tested, 0.098% active. AID 602405; in the data active = inhibition above about 16%, passing the limit was not always enough
ALR inh = inhibitors of human sulfhydryl oxidase ALR; P55789; purified ALR, DTT oxidation, H2O2 HRP-luminol luminescence; inhibition, % (no concentration beside the values); 290,000 tested, 3.8% active; AID 485317;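 active = mean replicate inhibition above about 79%, with every replicate also reaching it, limit read from the data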
* hit, by the source's call; i = inactive; ? = inconclusive; . = not tested or not shown; [ ] = remark or other dose.

SMILES | NSD2 inh | Casp6 inh | HIV Env fusion | CFTR F508del cor | PglD DTNB | ALR inh
N#C/C(=C\c1ccc(N2CCCCC2)o1)C(N)=O | 4.5 | 9.7 | 56.8* | 1.0 | . | 90.1*
Cc1cc(-c2csc3nc[nH]c(=S)c23)cc(C)c1C | . | 6.5 | 9.0 | -1.6 | 3.3 | 97.3*
CCCc1c(O)nc(SCCN(CC)CC)n(C(=O)c2ccccc2)c1=O | 7.6 | . | -94.4 | . | -0.5 | 97.7*
COc1ccc(-c2nc(CSCC(=O)N3CCN(C)CC3)c(C)o2)cc1OC | . | -1.8 | -4.2 | 1.2 | -0.2 | 99.1*
Cc1ccc(-c2nc(CN3CCN(C(=O)C4CCCO4)CC3)cs2)cc1 (stereo unspecified) | 13.9 | -2.5 | -0.7 | -2.2 | 4.7 | 98.7*
CC1SC(=S)N(c2ccc(N(C)C)cc2)C1=O (stereo unspecified) | 11.1 | 3.4 | -10.6 | 3.0 | 4.7 | 98.7*
O=C(NC1CCCCC1)C(c1ccc(C(F)(F)F)cc1)n1c(=O)c(-c2ccccc2)nc2ccccc21 (stereo unspecified) | . | 6.4 | -0.7 | -0.6 | . | .
Cc1occc1C(=O)Nc1ccc2c(c1)CCC2 | 4.8 | 4.1 | . | -0.9 | . | 96.2*
COCc1cc(N2CCOCC2)nc(SCc2ccc(Cl)cc2)n1 | -4.3 | 5.0 | 12.5 | 1.2 | . | 32.4
COc1cccc([C@@H]2Oc3ccc(OC)cc3C(=O)[C@H]2O)c1 | . | . | . | . | 4.1 | -0.2
O=C(NC[C@@H]1CC[C@H]2[C@H](CN2S(=O)(=O)c2ccccc2)O1)NC1CCCCC1 | . | 0.7 | . | -0.4 | . | .
C[C@H]1CN([C@@H](C)CO)C(=O)c2cccc(NC(=O)c3cnccn3)c2O[C@H]1CN(C)Cc1ccc2c(c1)OCO2 | . | . | -0.7[16.7 µM] | -2.2 | -0.3 | .
NS(=O)(=O)c1ccc(CNS(=O)(=O)c2cccc3nonc23)cc1 | . | -2.4 | -16.8 | 2.0 | 5.3 | -19.9
C/C(=N/NC(=O)c1cccc(C)c1)c1c(O)cc(C)oc1=O | -0.4 | . | -15.6 | . | 0.7 | 29.9
COCC(=O)Nc1nc2ccccc2s1 | 2.3 | . | -32.7 | . | -5.8 | 0.9
CC(C)(C)n1nnnc1C(c1cccc(C#N)c1)N1CCCCCC1 (stereo unspecified) | -2.5 | . | 93.9* | . | 3.1 | -4.1
O=C(Oc1ccccc1)n1c(=S)oc2ccccc21 | -0.3 | 2.0 | 10.0 | 2.6 | . | 14.1
CCOc1ccc(C2C(C(=O)c3ccc(C)o3)=C(O)C(=O)N2c2nc(C)c(C(=O)OC)s2)cc1 (stereo unspecified) | 1.1 | . | 4.9 | 1.2 | -3.2 | 97.4*
C[C@@H]1CN([C@@H](C)CO)S(=O)(=O)c2ccc(C3=CCCCC3)cc2O[C@@H]1CN(C)Cc1ccccn1 | . | 1.7 | 5.9[16.7 µM] | 3.4 | 4.7 | .
Cc1nc(SCC(=O)O)c(C#N)c2c1CCCC2 | 17.5 | 39.1* | -2.7 | -0.3 | -3.3 | -8.2
CC(=O)C1=C(C)NC(SCc2cccc3ccccc23)=C(C#N)C1c1ccco1 (stereo unspecified) | 2.3 | -1.3 | 8.1 | . | . | 99.3*
NC(=O)CC(NC(=O)Cc1ccc(Br)cc1)c1ccc(N2CCCCCCC2)c([N+](=O)[O-])c1 (stereo unspecified) | . | -3.9 | ? | 0.3 | 3.9 | .
COc1ccc(N=C(N(C)C)P(=O)(N(C)C)N(C)C)cc1 | -0.3 | -0.3 | 8.0 | -3.0 | 4.5 | 99.0*
CCCCN(C(=O)c1cc(S(=O)(=O)N2CCCCC2)ccc1Cl)c1c(N)n(CC(C)C)c(=O)[nH]c1=O | 1.2 | 1.7 | -35.7 | 10.0* | -2.4 | .
O=C(O)c1ccccc1C(=O)Nc1ccc(Oc2ccccc2)cc1 | 0.3 | 0.7 | -25.2 | 0.0 | -4.4 | 93.6*
Cc1ccc(-c2cnc3c(c2)C(=O)N([C@@H](C)CO)C[C@H](C)[C@@H](CN(C)C(=O)Cc2cccnc2)O3)cc1 | . | -4.0 | 25.3[16.7 µM] | -2.5 | 4.5 | .
N#Cc1ccc(-c2ccc([C@@H]3[C@@H](CO)N4C(=O)CN(C(=O)Cc5ccccc5)C[C@H]34)cc2)cc1 | . | -1.2 | . | -2.1 | . | .
COCC(=O)Nc1ccc2c(c1)[C@@H]1C[C@H](CC(=O)N3CCN(C)CC3)O[C@@H](CO)[C@@H]1O2 | . | . | -7.3[16.7 µM] | -0.5 | 4.1 | .
